Source: PubChem BioAssay (NCATS)
Records with an inconclusive call do not appear. A number with no mark means an inactive call. Calls of active or inactive are those of the source. The call rests on the fitted dose curve; in most records, active means well fitted cell-killing curve with a large enough effect; inconclusive means small, poorly fitted or top-dose-only effect; inactive means no such curve, though single readings can be large or run the other way.

Experiment: qHTS of pediatric cancer cell lines to identify multiple opportunities for drug repurposing: Primary screen for LAN-5 cells (AID 1347100)
Conditions: LAN-5 neuroblastoma viability, CellTiter-Glo luminescence, 48 h; series mostly up to 46 µM; activity change, negative = cytotoxic: at the top concentration
From the text: Drug repurposing or repositioning has been offered as a strategy for drug development in oncology programs. This approach has special potential for childhood cancers and other rare or orphan diseases, where the expected return on new drug development has been a disincentive to pharmaceuticals.
In this project we exploit the poly-pharmacology of drugs to discover new indications via phenotypic screening of a panel of 19 well-characterized cell lines derived from solid tumors seen in children and adolescents. The goal is to identify approved drugs with previously unrecognized anticancer properties that has the potential to reveal new mechanisms and biological processes involved in carcinogenesis or drug resistance. We employed a titration-based paradigm (quantitative high-throughput screening or qHTS), where all compounds were tested at multiple concentrations for their effect on cell viability. Concentration-response curves (CRCs) were derived directly from the primary screen, and both potency and efficacy values were used to identify compounds with robust bioactivity profiles. We screened the NIH Chemical Genomics Center (NCGC) Pharmaceutical Collection (NPC) and Mechanism Interrogation Plate (MIPE) small molecule collections of approved and investigational compounds against these cell lines; and measured metabolically active cells after 48 hours of compound treatment as a proxy for cell viability.
Assay Submitter: Nathalia J. Martinez, National Center for Advancing Translational Sciences, National Institutes of Health, Rockville, MD, USA; email: natalia.martinez@nih.gov
[1] Shen, M et al. Quantitative high-throughput phenotypic screening of pediatric cancer cell lines identifies multiple opportunities for drug repurposing. Oncotarget 2017 Dec 19;9(4):4758-4772. PMID 29435139.
The cells were obtained from University of North Carolina (UNC), Pediatric Preclinical Testing Program (PPT), and Coriell Institute (CI).
qHTS cell viability assay:
Cells were assayed in growth media at a density of 500-1,000 cells/well. Five microliters of cells were dispensed into 1,536-well, white, solid-bottom, TC-treated plates (Greiner Bio One) using a multidrop dispenser and incubated at 37 degrees C, 5% CO2, under a humidified atmosphere for 5 hours. Twenty-three nanoliters of compounds and controls (neutral control DMSO or positive control bortezomib at final concentration of 2.3 µM) were subsequently transferred by Kalypsys pintool. For primary screens, the MIPE collection was tested at 11-point dilutions (final concentrations range from 0.78 nM to 46 µM) and the NPC collection at 8-point dilutions (final concentrations range from 0.59 nM to 46 µM). Compounds tested in follow-up screens were assayed at 11-point dilutions. Cells were incubated for 48 hours, followed by addition of 3 µL of CellTiter-Glo (Promega). After a 15 min incubation at room temperature, samples were analyzed for luminescence intensity using a ViewLux High-throughput CCD imager equipped with clear filters.
Potency means the concentration at half of the fitted maximal effect.

| SMILES | Potency | activity change, negative = cytotoxic |
| --- | --- | --- |
| CC(C)(C)C1CCC(CC2=C(O)c3ccccc3C(=O)C2=O)CC1 (stereo not given) | 9.44 µM (active) |  |
| CC(=O)/C=C/C=C1/C2CCC(C2)C1(C)C (stereo not given) |  | 5.18% |
| O=C(OCC(O)CO)c1ccccc1Nc1ccnc2c(C(F)(F)F)cccc12 (stereo not given) |  | -14.7% |
| CC(=O)N(c1onc(C)c1C)S(=O)(=O)c1ccc(N)cc1 |  | 22.6% |
| CNC(=O)c1c(I)c(NC(C)=O)c(I)c(C(=O)O)c1I |  | 10% |
| CC(C)(C)c1cc(C=O)cc(C(C)(C)C)c1O |  | 2.14% |
| C#CC(C)(CC)OC(=O)c1ccccc1C(=O)O (stereo not given) |  | 18.7% |
| CC(NCCC(c1ccccc1)c1ccccc1)c1ccccc1 (stereo not given) | 23.7 µM (active) |  |
| Cc1c(F)cc2c(=O)c(C(=O)O)cn3c2c1CCC3C (stereo not given) |  | 5.74% |
| Cc1nc(C2CCCCC2)c(-c2ccc(S(N)(=O)=O)c(F)c2)o1 |  | -3.07% |
| CC(=O)OCC[N+](C)(C)C |  | -16% |
| COc1cc(C(=O)NC2CCCNC2)cc(OC)c1OC (stereo not given) |  | 8.07% |
| CC(C)(C)NCC(O)COc1ccccc1OCC1CCCO1 (stereo not given) |  | 16.2% |
| Nc1ccc(C(=O)OCC(O)CO)cc1 (stereo not given) |  | 25.2% |
| O=C1CCCc2c(O)cccc21 |  | -1.76% |
| OC[C@]1(O)OC[C@@H](O)[C@H](O)[C@@H]1O |  | 12% |
| NS(=O)(=O)c1cc(C(=O)NN2C[C@H]3[C@H]4CCC(C4)[C@H]3C2)ccc1Cl |  | 5.49% |
| CC(C)CCCC(C)NCCC(C)C (stereo not given) |  | -8.19% |
| CCOC(=O)C(=O)CCc1ccccc1 |  | 7.4% |
| CSc1ccc(/C=C2/C(C)=C(CC(=O)O)c3cc(F)ccc32)cc1 |  | 11.9% |

| SMILES | Potency | activity change, negative = cytotoxic |
| --- | --- | --- |
| CCOC(=O)c1ccc(NC(=O)CN2CCCCC2)cc1 |  | -9.31% |
| CCC(C(=O)OCCN1CCOC(c2ccccc2)C1C)c1ccccc1 (stereo not given) |  | -11.1% |
| Cc1ccc(Cl)c(OCC(O)CNC(C)(C)C)c1 (stereo not given) |  | 4.8% |
| O=C(O)c1ccccc1Nc1cc(Cl)ccc1C(=O)O |  | 4.66% [at 16.1 µM] |
| O=C(Oc1ccccc1)c1cccc(C(=O)Oc2ccccc2)c1 |  | -16.7% [at 92.7 µM] |
| COC(=O)CCCCC(CCSS/C(CCO)=C(\C)N(C=O)Cc1cnc(C)nc1N)SC(C)=O (stereo not given) |  | 19.9% |
| OCc1cccnc1 |  | 0.362% |
| Fc1ccc(C(c2ccc(F)cc2)N2CCNCC2)cc1 |  | 7.04% |
| CCC[C@H](N[C@@H](C)C(=O)N1[C@H](C(=O)O)C[C@@H]2CCCC[C@@H]21)C(=O)OCC |  | 3.29% |
| COc1c(C)c2c(c(O)c1C/C=C(\C)CCC(=O)OCCN1CCOCC1)C(=O)OC2 | 0.841 µM (active) |  |
| COc1cc(S(N)(=O)=O)cc(C(=O)O)c1OC |  | -14% |
| C[C@H]1C[C@H](O)c2ccsc2S1(=O)=O |  | 9.5% |
| CCC(=O)Oc1ccc2c(c1)CC[C@@H]1[C@@H]2CC[C@@]2(C)[C@H]1C[C@@H](OC(=O)CC)[C@@H]2OC(=O)CC |  | -18.4% |
| CCN1C(=O)c2ccccc2C1Nc1ccc(OCCN2CCCCC2)cc1 (stereo not given) |  | 6.25% |
| CN1C(=O)c2ccccc2C1=O |  | -12.5% [at 92.7 µM] |
| Cc1ccc(C(=O)Oc2ccc(C(O)CNC(C)(C)C)cc2OC(=O)c2ccc(C)cc2)cc1 (stereo not given) |  | 4.98% |
| CC(=O)OCC(=O)Nc1cc(C#N)cc(NC(=O)COC(C)=O)c1Cl |  | 2.39% |
| CCOCCn1c(C2CCN(CCc3ccc(C(C)(C)C(=O)O)cc3)CC2)nc2ccccc21 |  | -6.73% |
| CO[C@@H]1[C@@H](O[C@@H]2O[C@H](C)[C@@H](O[C@H]3C[C@@](C)(O)[C@@H](O)[C@H](C)O3)[C@H](N(C)C)[C@H]2O)[C@@H](CC=O)C[C@@H](C)[C@@H](O[C@@H]2CC[C@H](N(C)C)[C@@H](C)O2)/C=C/C=C/C[C@@H](C)OC(=O)C[C@H]1OC(C)=O |  | -2.42% |
| COc1ccc2nc(SCc3ncc(C)c(OC)c3C)[nH]c2c1 |  | 4.42% |
